Screening results (PubChem)
TAR Tat displ = HIV-1 TAR-Tat binding disruption. 0.6% of 100,000 active. HIV-1 TAR RNA, Tat peptide displacement FRET; stronger effect = higher value. z-score (no concentration beside the values). AID 1259389; active = z-score of 3 or more in at least 2 runs
CDC25B-CDK2 inh = human CDC25B-CDK2/CyclinA binding inhibition | z-score (test concentration not listed) | 0.72% of 94,000 active | P30305+P24941 | HTRF CDC25B-CDK2/CyclinA binding, anti-His/anti-Flag; stronger effect = higher value; in the data active = z-score above about 3.2
A number is an active result; i = inactive; nt = no result shown. This is a sample that favours compounds with a hit; in the whole collection about 0.9% have one here.

SMILES	TAR Tat displ	CDC25B-CDK2 inh
CCN(CC)C(=O)c1c([N+](=O)[O-])cnn1C	i	i
Nc1ccc(-c2nc3ccccc3s2)c(Cl)c1	i	i
CN(Cc1ccccc1)C(=O)CSc1nc(-c2ccc3c(c2)OCO3)nc2cc(=O)[nH]n12	26	nt
O=C(O)C1Cc2c([nH]c3ccccc23)C(c2ccccc2)N1 (centres undefined)	nt	i
Cc1cnc(NC(=O)c2cc(Cl)sc2Cl)c(C)n1	nt	i
O=c1oc(-c2ccccc2)cc(Cl)c1Cl	i	14
CCc1ccc(NC(=O)Nc2csc3c2CCCC3)cc1	i	i
CN1CCN(c2cc(NCC(=O)O)c3c4c(onc24)-c2ccccc2C3=O)CC1	i	3.85
Cn1c(=O)n(CC(=O)N2CCCC2)c(=O)c2cc(S(=O)(=O)Nc3ccccn3)ccc21	i	nt
COc1ccc(C2CC(=O)N3CN(C4CCCC4)CSC3=C2C#N)cc1 (centres undefined)	i	5.5
COC(=O)c1ccc2[nH]c3c(c2c1)CCCC3	nt	i
COc1ccc(-c2noc(Nc3ccc(OC)c(OC)c3)n2)cc1	i	nt
CCCN1CCN(C(=O)Cn2nc(CC)n3c(cc4occc43)c2=O)CC1	i	i
CC(C)c1ccc(C2CC(=O)N3CN(Cc4ccco4)CSC3=C2C#N)cc1 (centres undefined)	i	i
c1ccc(-c2cc(N3CCOCC3)n(-c3ccccc3)n2)cc1	i	i
Cc1c(C(=O)N2CCN(c3ccccc3)CC2)sc2ncnc(N3CCN(c4ccccn4)CC3)c12	i	i
CN(C)c1ccc(/C=C/c2cc[n+](Cc3ccc(F)cc3)cc2)cc1	nt	i
COc1cccc(C2Nc3ccc(C)cc3-c3cc(C)nn32)c1O (centres undefined)	i	i
CCOC(=O)/C=C/C(=O)O	nt	i
COc1ccc(S(=O)(=O)[C@H]2CS(=O)(=O)C[C@@H]2NCC2CCCO2)cc1 (some centres undefined)	i	i
CCN(CC)c1ccc(C2C(C(=O)OC(C)C)=C(C)NC3=C2C(=O)CCC3)cc1 (centres undefined)	i	i
CC1CN(S(=O)(=O)c2ccc3c(c2)n(C)c(=O)c(=O)n3C)c2ccccc2S1 (centres undefined)	i	nt
Cn1c(Cc2ccsc2)nnc1SCC(=O)NNC(=O)c1ccc(Cl)cc1	nt	i
O=C(Nc1cccc(O)c1)c1cc(C2CC2)on1	i	i
Cc1ccc(-n2cc(-c3ccccc3)c3c(NCCO)ncnc32)cc1	nt	i
SMILES	TAR Tat displ	CDC25B-CDK2 inh
CCCCc1nnc2sc(NC(=O)c3ccco3)nn12	i	i
O=S(=O)(c1ccc2[nH]c3c(c2c1)CCCCC3)N1CCCCC1	3.4	nt
O=C(CN1C(=O)CCSc2ccccc21)NCc1ccco1	i	i
COc1ccc(C2C3=C(CCCC3=O)Nc3ncnn32)cc1 (centres undefined)	nt	i
CCS(=O)(=O)NCCc1csc2nc(-c3cccc(F)c3)nn12	i	nt
O=C(NCCCN1CCc2ccccc2C1)Nc1ccc(Br)cc1	i	9.2
COCCNC(=O)c1cc2c(=O)oc3ccccc3c2n1C	i	nt
Cc1cccc(-c2ccc3ccccc3n2)c1	nt	i
Cc1ccc(/C=C/c2nn3c(-c4ccco4)nnc3s2)cc1	i	i
O=C1CCSc2c1cccc2C(=O)N1CCOCC1	i	nt
CN1C(=O)C(C)(C)c2cc(S(=O)(=O)N(C)CC(=O)NC3CCCc4ccccc43)ccc21 (centres undefined)	i	nt
O=c1cc(CSc2nncn3c2cc2sccc23)nc2ccccn12	i	nt
O=C(O[C@@H]1Cc2c(O)cc(O)cc2O[C@@H]1c1cc(O)c(=O)c2c(O)c(O)cc([C@H]3Oc4cc(O)cc(O)c4C[C@H]3OC(=O)c3cc(O)c(O)c(O)c3)c2c1)c1cc(O)c(O)c(O)c1	26	nt
CCCOC(=O)c1cc(O)c(O)c(O)c1	26.1	nt
O=C1C(=O)N(Cc2ccccc2)c2ccccc21	i	i
CCc1ccc(-c2cc(C)no2)cc1S(=O)(=O)N1CC=C(c2ccccc2)CC1	i	nt
C(=C\c1ccc2c(c1)OCO2)/C1=NN(c2ccccc2)C(c2ccc3c(c2)OCO3)C1 (centres undefined)	i	15.6
CCN(CC)C(=O)c1sc(NC(=O)c2cc(-c3ccc(C)o3)nc3ccccc23)c(C(N)=O)c1C	8.51	i
Cc1cc(C)nc(SN=C2C=C(Cl)C(=O)C(Cl)=C2)n1	nt	15
Cc1nc(N2CCC(C(=O)O)CC2)c2c(C)c(C)sc2n1	4.8	nt
O=C(O[C@@H]1Cc2c(O)cc(O)cc2O[C@@H]1c1cc(O)c(O)c(O)c1-c1c([C@H]2Oc3cc(O)cc(O)c3C[C@H]2OC(=O)c2cc(O)c(O)c(O)c2)cc(O)c(O)c1O)c1cc(O)c(O)c(O)c1	29	nt
CC1Cc2cc(S(=O)(=O)CCC(=O)NCc3ccc4c(c3)OCO4)ccc2N1C(=O)C1CC1 (centres undefined)	i	nt
O=C(C1Cc2ccccc2N1C(=O)c1ccccc1)N1CCC(N2CCCCC2)CC1 (centres undefined)	i	nt
CCc1ccnc(NC(=O)Nc2cccc3ccccc23)c1	nt	i
CC(C)Nc1cc(N2CCN(C(=O)c3ccco3)CC2)c2noc3c2c1C(=O)c1ccccc1-3	5.57	i
SMILES	TAR Tat displ	CDC25B-CDK2 inh
CCc1ccc(C(c2ccc(CC)o2)c2cc3c(cc2[N+](=O)[O-])OCCO3)o1	nt	4.4
CC1=C(c2ccccc2)S(=O)(=O)NC1=NCCCc1ccccc1	i	i
Cc1c(C(=O)NCCCN2CCOCC2)sc2nc3n(c(=O)c12)CCCCC3	i	nt
O=C(Nc1ccc2c(c1)OCO2)c1ccc(Cn2nc(N3CCN(c4ccccc4)CC3)ccc2=O)o1	17	nt
CCc1nnc2c(NCCN(CC)CC)nc3ccccc3n12	i	nt
COC(=O)C1=C(C(=O)OC)SC(=C2C(=S)C(C)(C)Nc3ccccc32)S1	i	13.6
C#CCSc1nc2c(c(=O)[nH]1)C(c1ccccc1OC(C)C)CC(=O)N2 (centres undefined)	i	i
CCCN1CCN(c2nc(N3CCCC3)c3cnn(C)c3n2)CC1	i	nt
CCCNS(=O)(=O)c1ccc(C)c(-c2nnc3c4ccccc4c(C)nn23)c1	i	i
N#CC1=C2N=C(N)c3ccccc3N2C2=C(C(=O)CCC2)C1c1ccccc1F (centres undefined)	i	17.9
O=C1C(=O)N(CC(O)CN2C(=O)C(=O)c3ccccc32)c2ccccc21	15	i
CC1CCCCN1CCN1C(=O)c2cc3ccccc3n2CC1(C)C(=O)NC1CCCCC1 (centres undefined)	18	nt
O=C(CSc1ccc([N+](=O)[O-])cc1Cl)NCc1ccccc1	nt	15
Cn1c(=O)c(=O)n(CC(=O)N2CCN(c3ccccn3)CC2)c2ccccc21	i	nt
Cc1nc(-c2csc(S(=O)(=O)Nc3ccc(Br)cc3F)c2)no1	i	nt
Cc1ccc(/C=C/c2nn3c(-c4ccncc4)nnc3s2)cc1	i	i
COc1cc(-c2nc(-c3ccccc3)c(-c3cccs3)[nH]2)cc(OC)c1O	nt	i
O=C(O)c1cc(N(Cc2ccccc2O)Cc2cc(O)ccc2O)ccc1O	34	nt
Cc1oc2ccc(O)c(CN3CCCC3)c2c1C(=O)NC1CCCC1	i	i
Clc1ccccc1/C=C/c1nn2c(-c3ccncc3)nnc2s1	i	i
Cc1ccc(C(=O)c2cnc3cc4c(cc3c2N2CCC(C(N)=O)CC2)OCCO4)cc1C	i	i
Cc1cc(C)c(S(=O)(=O)Nc2cc(Br)c(O)c3ccccc23)c(C)c1	nt	18.6
N#CC1=C2N=C(N)c3ccccc3N2C2=C(C(=O)CCC2)C1c1ccccc1Cl (centres undefined)	i	i
O=C(NCCc1c[nH]c2ccccc12)c1ccc(Cl)c(NC2=NC3CS(=O)(=O)CC3S2)c1 (centres undefined)	i	nt
CSc1nnc(SCC(=O)N2CCC(C(F)(F)F)CC2)s1	nt	i
Cc1ccccc1N1CSC2=C(C#N)C(c3cccs3)CC(=O)N2C1 (centres undefined)	i	5.09
O=C(CSc1ccsc1[N+](=O)[O-])Nc1cccc(F)c1	5.2	i
COc1cc(/C=C2/SC(=S)N(CC(=O)O)C2=O)ccc1OC(=O)c1ccc([N+](=O)[O-])cc1	nt	i
Cc1cccc(-c2nc3sc(C)cc3c(=O)o2)c1	i	7.6
